Where “and” joins values, the source holds several entries; their conditions need not be identical. Identical values can stand only once. About 5,700 (36%) of roughly 16,000 compounds were called active. Not shown: some 24% with an inconclusive outcome. The list shows a part of the results. Unmarked numbers belong to inactive results. Calls follow the shape of the dose curve; as a rule, active = well fitted curve in the direction sought with a large enough effect; inconclusive = small, poorly fitted or top-dose-only effect, or effect the other way; inactive = no such curve, though single readings can be large or run the other way.
Target: Cytochrome P450 1A2 (Homo sapiens) (UniProt P05177)
Sequence (P05177 whole entry, looked up): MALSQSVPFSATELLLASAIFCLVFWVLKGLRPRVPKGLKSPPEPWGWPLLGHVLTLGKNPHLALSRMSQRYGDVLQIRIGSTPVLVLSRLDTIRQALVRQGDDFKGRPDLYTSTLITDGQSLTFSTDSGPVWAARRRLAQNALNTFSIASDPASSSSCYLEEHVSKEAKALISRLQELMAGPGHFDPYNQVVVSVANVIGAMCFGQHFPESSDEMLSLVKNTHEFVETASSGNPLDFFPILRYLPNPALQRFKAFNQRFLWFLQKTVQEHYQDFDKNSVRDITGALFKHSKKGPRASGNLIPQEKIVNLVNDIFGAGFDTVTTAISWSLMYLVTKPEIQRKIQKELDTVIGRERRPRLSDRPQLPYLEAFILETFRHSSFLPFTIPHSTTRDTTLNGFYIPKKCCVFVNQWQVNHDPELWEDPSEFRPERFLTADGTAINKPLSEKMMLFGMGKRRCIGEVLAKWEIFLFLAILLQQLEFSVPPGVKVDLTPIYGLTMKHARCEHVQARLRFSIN
Experiment: Cytochrome panel assay with activity outcomes
Conditions: recombinant CYP, pro-luciferin dealkylation, luminescence, p450-cyp1a2; series mostly up to 57.1 µM; activity, negative = inhibition: at the top concentration
% is scaled to controls: 0 for no effect and ±100 for the full control effect.

Row | SMILES | activity, negative = inhibition | AC50
1 | Cc1cccc(-c2noc(-c3cc4ccccc4oc3=O)n2)c1 |  | 3.16 µM (active)
2 | Cc1noc(C)c1-c1nccc(NCc2cccnc2)n1 |  | 0.158 µM (active)
3 | COc1cccc(-c2cc(C(=O)N/N=C/c3ccc(OC)c(COC(C)=O)c3)c3ccccc3n2)c1 | -28.3% | 
4 | COc1cc(S(C)=O)ccc1-c1nc2ncccc2[nH]1 (stereo not given) |  | 0.251 µM (active)
5 | CCCCN(C(=O)Nc1ccc(OCC)cc1)C1CCN(C(C)=O)CC1 | -6.11% | 
6 | CC(=O)N1N=C(c2cccc([N+](=O)[O-])c2)OC1c1ccc(Cl)cc1Cl (stereo not given) |  | 2.51 µM (active)
7 | CC1=CC(=C2C(=O)c3ccccc3C2=O)C=C(C)O1 |  | 0.2 µM (active)
8 | CCCCN=c1sc(C(=O)OC)cc(=O)n1CCCC |  | 0.251 µM (active)
9 | C[C@@H]1OC2C3=C(C(=O)[C@H]4O[C@@H]4[C@H]3O)[C@@H]1[C@H]1[C@H](C)OC=C3[C@H](O)[C@H]4O[C@H]4/C(=N\OCc4ccccc4)[C@@]321 | -13.5% [at 11.4 µM] | 
10 | COCC(=O)N1CCC2(CC1)CCN(C(=O)Nc1ccc(OC)cc1)CC2 | 6.19% | 
11 | C/C(CCC(=O)OC[C@@H]1O[C@H](C#Cc2ccccc2)C=C[C@@H]1Oc1ccc(C)cc1)=N/O[C@@H](C)c1cn([C@H](CO)Cc2ccccc2)nn1 | -3.36% [at 11.4 µM] and -0.528% [at 11.4 µM] | 
12 | CSC(N)=NCCC[C@@H](N)C(=O)O | -1.68% | 
13 | Cc1ccc(CSc2nc3c(c(SCC(=O)O)n2)CCCC3)cc1 | -2.42% | 
14 | CCOC(=O)c1[nH]c(COC(=O)CCOc2ccccc2OC)c(C(=O)OCC)c1C |  | 8.91 µM (active)
15 | CCOc1ccc(-c2nnn(CC(=O)Nc3cc(OC)ccc3OC)n2)cc1OCC | -12.8% | 
16 | CCOc1ccc(OCCOc2ncnc3ccccc23)cc1 |  | 12.6 µM (active)
17 | COc1ccc(-c2nn(-c3ccccc3)cc2/C=N/NC(=O)c2ccc3c(c2)OCO3)cc1 | -8.19% | 
18 | N=C(N)c1ccc(N)cc1 | 6.37% | 
19 | Cc1ccc(C(=O)N2C3C=CC(C3)C2(C(F)(F)F)C(F)(F)F)cc1 (stereo not given) | -9.14% | 
20 | Cc1ccc(N=Cc2cc(C)n(C3CCCC3)c2C)cc1 |  | 10 µM (active)
21 | O=C(/C=C/c1ccccc1)NNC(=O)c1cccnc1 | -8.85% | 
22 | N[C@@H](Cc1c[nH]c2ccccc12)C(=O)O | -1.28% | 
23 | N#CCCn1c(=O)c(-c2ccc(F)cc2)nc2cnc(OCc3ccccc3)nc21 |  | 1.58 µM (active)
24 | O=C(O)CCC(=O)c1ccc(Cl)cc1 | -17.8% [at 11.4 µM] | 
25 | O=[N+]([O-])c1cccc(-c2nc(-c3ccncc3)no2)c1 |  | 0.631 µM (active)

Row | SMILES | activity, negative = inhibition | AC50
26 | Cc1ccccc1CSc1nsc(N)n1 |  | 14.1 µM (active)
27 | CSc1nnc(-c2sc(-c3ccccc3)nc2C)n1C |  | 11.2 µM (active)
28 | COc1ccc(C(=O)NC(C)c2cc(OC)c(OC)cc2Br)cc1 (stereo not given) |  | 14.1 µM (active)
29 | CCOC(=O)Nc1ccc2c(c1)OCO2 |  | 1.26 µM (active)
30 | COc1ccc(CNC(=O)C2CSC(=O)C2)cc1 (stereo not given) | -0.484% | 
31 | COc1cc(NCCC(=O)O)c2ncccc2c1 | -18.1% [at 11.4 µM] | 
32 | C[C@@H](CSC(=N)N)C(N)=O | -6.57% [at 2.29 µM] | 
33 | CCn1c(C)cc(/C=C2\NC(=O)N(Cc3ccc(Cl)cc3)C2=O)c1C |  | 0.355 µM (active)
34 | CCn1nnnc1SCC(=O)NC1CCCC1 | -18% | 
35 | Cc1nc(Cl)c(C#N)cc1-c1ccccc1 |  | 1 µM (active)
36 | COc1ccc2nc(N)sc2c1 |  | 12.6 µM (active)
37 | O=C(Nc1ccc(F)cc1)c1cc(S(=O)(=O)N2CCCCC2)cs1 |  | 17.8 µM (active)
38 | COc1ccc(C(=O)N2CCC[C@@]3(CCN(Cc4cc(C(F)(F)F)cc(C(F)(F)F)c4)C3)C2)cc1 | 2.06% | 
39 | COc1ccccc1NC(=O)c1cnc2n(c1=O)CCS2 |  | 2.24 µM (active)
40 | O=C1c2ccccc2NC(c2ccc(F)cc2)N1Cc1ccco1 (stereo not given) |  | 25.1 µM (active)
41 | Nc1nc(-c2ccccc2)cc(-c2ccccc2O)n1 |  | 0.631 µM (active)
42 | Cn1c(=O)c(-c2cccs2)nc2cnc(N3CCNCC3)nc21 |  | 10 µM (active)
43 | Cc1cnc(CNc2ncncc2-c2c(C)noc2C)cn1 | -8.28% | 
44 | O=c1c(-c2ccc(F)cc2)nc2cnc(N3CCNCC3)nc2n1Cc1ccc(F)cc1 |  | 15.8 µM (active)
45 | N#CCCn1c(=O)cnc2cnc(OCc3ccccc3)nc21 |  | 12.6 µM (active)
46 | COc1ccc(NC(=O)N2CCCC3(CCN(C(=O)c4c(C)noc4C)CC3)C2)cc1 | 12.3% | 
47 | O=C(CCc1ccc(O)cc1)c1c(O)cc(O)cc1O |  | 6.31 µM (active)
48 | c1cnc(N2CCN(Cc3ccc4c(c3)OCO4)CC2)nc1 |  | 6.31 µM (active) and 3.16 µM (active) and 2 µM (active)
49 | Cc1ccc2nc(N/N=C\c3cccc(C)n3)cc(C)c2c1 |  | 0.631 µM (active)
50 | Cc1sc2ccccc2[n+]1CCC(C)S(=O)(=O)[O-] (stereo not given) | 8.96% | 

Row | SMILES | activity, negative = inhibition | AC50
51 | O=C(CCN1C(=O)c2cccc3cccc(c23)C1=O)N1CCN(Cc2ccc3c(c2)OCO3)CC1 | -23.1% | 
52 | CCOC(=O)C(C)Sc1nnc(CNC(=O)c2ccc(OC)cc2)n1C1CCCCC1 (stereo not given) | -16.8% | 
53 | CSc1nc(O)c(Cc2ccccc2)c(=O)[nH]1 | 0.827% | 
54 | O=C(CCN1C(=O)C2C3C=CC(C3)C2C1=O)Nc1ccc2ncccc2c1 (stereo not given) | -7.75% | 
55 | O=c1c(-c2ccc(F)cc2)nc2cnc(N3CCOCC3)nc2n1C1CC1 | 9.66% | 
56 | O=C1Nc2ccc(F)cc2C12SCCS2 |  | 15.8 µM (active)
57 | CCOc1ccc(NC(=O)N2CCC(C(N)=O)(N3CCCCC3)CC2)cc1 | -1.35% | 
58 | Nc1nc(Br)c2c(F)cccc2c1-c1ccc(F)cc1 |  | 1.26 µM (active)
59 | O=C1[C@H]2[C@H]3[C@H](O)[C@H](O)C/C(=N/OC[C@@H](O)COCc4ccco4)[C@H]3CC[C@@H]2C(=O)N1Cc1ccc2c(c1)OCO2 | 6.71% [at 11.4 µM] | 
60 | CCn1c(C)c(/C=N/Nc2nc3ccccc3s2)c2ccccc21 |  | 2.51 µM (active)
61 | CC(=O)Nc1ccc(NC(=O)Cn2c(-c3ccc(F)cc3)cnc2SCC(=O)Nc2c(C)cccc2C)cc1 | 1.9% | 
62 | C[C@@]12C[C@H](O)[C@@H]3[C@H](CCC4=CC(=O)CC[C@]43C)[C@H]1CC[C@@H]2c1csc(N)n1 | -9.78% [at 2.29 µM] | 
63 | CCN(CC)Cc1nc2c(c(=O)[nH]1)C1(CCCC1)Cc1ccccc1-2 |  | 5.01 µM (active)
64 | CCCNC(=O)OC[C@@H]1O[C@H](CCO/N=C(\C)CCN2CCc3nc(CC)c(CC)cc3C2)C=C[C@@H]1Oc1ccc(OC)cc1 | -0.5% [at 11.4 µM] | 
65 | CN1CCN(c2ncc3nc(-c4cn(C)c5ccccc45)c(=O)n(CCC#N)c3n2)CC1 |  | 15.8 µM (active)
66 | C#CCN(C)CCCOc1ccc(Cl)cc1Cl |  | 631 nM (active) and 158 nM (active)
67 | CCOc1nnc(C)c2c(C)n(-c3ccc(Cl)cc3)nc12 |  | 10 µM (active)
68 | CCOC(=O)c1ccccc1Oc1c(F)c(F)nc(NCCO)c1F |  | 8.91 µM (active)
69 | C=CCSc1nc(C)cc(/C=C\c2ccccc2)c1C#N |  | 2.51 µM (active)
70 | COc1ccc(NC(=O)N2CC3(CCN(C(=O)c4cccn4C)CC3)C2)cc1 | -1.16% | 
71 | CCOc1[nH]n(-c2ccccc2)c(=O)c1C=Nc1ccc(Cl)cc1 |  | 2 µM (active)
72 | CCc1c(C)nc(N)n2c(SCC(=O)Nc3ccccc3)nnc12 | -17.2% | 
73 | CC1(C)NC(=O)N(c2ccc([N+](=O)[O-])c(C(F)(F)F)c2)C1=O |  | 3.16 µM (active) and 2.51 µM (active)
74 | Cc1nn(Cc2ccccc2Cl)c(C)c1NC(=O)CCCn1nc(C)c([N+](=O)[O-])c1C | 17.7% | 
75 | Cc1ccc(C)c(NC(=O)Cn2nnc(C(=O)NCc3cccs3)c2N)c1 | 1.98% | 

Row | SMILES | activity, negative = inhibition | AC50
76 | CN1CCC(N(C)C(=O)CCc2nc3ccccc3c(=O)[nH]2)CC1 | -10.8% | 
77 | Br/C(=N\Nc1nn[nH]n1)c1ccncc1 | -5.24% [at 11.4 µM] | 
78 | CCN(CC)c1nc(Nc2ccccc2)nc(Oc2ccc(C(=O)OC)cc2)n1 |  | 12.6 µM (active)
79 | Cc1noc(C)c1-c1cc(Nc2ccccc2)ncn1 |  | 1.26 µM (active)
80 | COc1cccc(/C(O)=C2/C(=O)C(=O)N(c3cc(C)on3)C2c2cccs2)c1 (stereo not given) | -13.9% | 
81 | Oc1c(Cl)cc(CN(Cc2cc(Cl)c(O)c(Cl)c2)C2CCCCC2)cc1Cl | 11.3% [at 2.29 µM] | 
82 | NC(=O)C[C@H](N)C(N)=O | -6.74% [at 11.4 µM] | 
83 | O=C(CSc1nnc(-c2ccncc2)n1Cc1ccccc1)Nc1nccs1 |  | 11.2 µM (active)
84 | C/C(=N\NC(=O)CSCc1ccc(Cl)cc1)c1ccc2c(c1)OCCO2 |  | 7.94 µM (active)
85 | COc1ccc(C(=O)N2CCC3(CC2)CN(c2ccncc2)C3)cc1 | -5.39% | 
86 | N#C/C(=C/N1CCOCC1)c1ccccc1 |  | 0.891 µM (active)
87 | CO[C@@H]1COC(=O)[C@H](COCc2ccccc2)NC(=O)C/C=C\[C@@H](C)[C@H](OC)COC(=O)[C@@H](C)NC(=O)C/C=C\[C@H]1C | 3.31% [at 11.4 µM] | 
88 | Cc1ccc(NC(=O)c2cc(NC(=O)CCC(=O)O)ccc2N2CCCCC2)cc1 | -14.5% | 
89 | CCOC(=O)C1=NOC(CNC(=O)C2=NOC(CNC(=O)c3c(-c4ccccc4Cl)noc3C)C2)C1 (stereo not given) | 2.92% | 
90 | O=C(c1ccco1)N1CCC[C@@]2(CCN(Cc3ccccc3)C2)C1 | -3.18% | 
91 | CC[C@H](C)N(C)C(=O)c1cc2ccccc2c(-c2ccccc2Cl)n1 | 5.49% | 
92 | COc1ccc(CNc2ncncc2-c2ccccc2OC)c(OC)c1 |  | 5.01 µM (active)
93 | CCCCOc1ccc(C(=O)NCc2ccco2)cc1 |  | 1.26 µM (active)
94 | CCOC(=O)Cc1cc(=O)n2[nH]c(C)c(C#N)c2n1 | -13% | 
95 | O=C(NCc1ccccn1)c1cc(-c2ccccc2Cl)on1 |  | 3.55 µM (active)
96 | CC(C)C[C@H](NC(=O)[C@@H]1O[C@H]1C(=O)O)C(=O)NCCCCN=C(N)N | -9.37% | 
97 | O=S(=O)(c1ccccc1)N1CCC2(CCN(C(c3ccccc3)c3ccccc3)CC2)CC1 | -19.9% | 
98 | O=C(O)c1ccc(C(=O)O)c(C(=O)O)c1.[NH-][C@@H]1CCCC[C@@H]1[NH-].[Pt] | -19% [at 11.4 µM] | 
99 | Cn1c(=O)c2[nH]c(-c3ccccc3)nc2n(C)c1=O |  | 2 µM (active)
100 | CCc1ccc(CSc2nccn2-c2ccccc2)cc1 |  | 1.26 µM (active)

Source: PubChem BioAssay AID1851 (National Center for Advancing Translational Sciences (NCATS), 2009)
